Results filed as inconclusive are left out. A number with no mark means an inactive call. Calls follow the shape of the full dose curve.
Test: Cell Viability - MRC5 (AID 434);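 also: potency reflects cytotoxicity seen as loss of intracellular ATP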
Details: MRC5 lung fibroblast viability, qHTS
Excerpt: NIH Chemical Genomics Center [NCGC]
NIH Molecular Libraries Screening Centers Network [MLSCN]
National Institutes of Environmental Health Sciences [NIEHS]
National Toxicology Program [NTP]
We have developed a 1536-well cell-based assay for quantitative high throughput screening (qHTS) against a number of cell lines to determine in vitro cytotoxicity of small molecules. This particular assay uses the MRC5 cell line which is derived from normal human lung fibroblasts.
NCGC Assay Protocol Summary:
The CellTiter-Glo luminescent cell viability assay (Promega) is a homogeneous method to measure the number of viable cells in culture. The end point readout of this assay is based on quantitation of intracellular ATP, an indicator of metabolic activity, using the luciferase reaction. Luciferase catalyzes the oxidation of beetle Luciferin to oxyluciferin and light in the presence of ATP. The luminescent signal is proportional to amount of ATP present.
Using the CellTiter-Glo luminescent cell viability assay, the amount of cellular ATP was measured in the MRC5 cell line with complete culture medium following compound treatment for 40 hours. The assay was performed in opaque white Kalypsys 1536-well plates. In the screen, tamoxifen and doxorubicin were used as positive controls. Library compounds were measured for their ability to cause acute toxicity in the cell line, as reflected by a decrease in intracellular ATP levels, in a concentration-dependent manner. Data were normalized to the controls for basal activity (DMSO only) and 100% inhibition (100 uM tamoxifen). AC50 values were determined from concentration-response data modeled with the standard Hill equation.
qHTS protocol for CellTiter Glo MRC5 cellular assay
[Step] [Parameter] [Value] [Description]
1. Reagent; 5 uL; 1500 MRC5 cells/well
2. Time; 5 hr; 37 °C incubation
4. Controls; 23 nL; Tamoxifen 0.34 uM to 100 uM & Doxorubicin 0.02 nM to 100 uM
5. Time; 40 hr; 37 °C incubation
6. Reagent; 5 uL; CellTiter Glo reagent
7. Time; 20 min; Room Temperature
8. Detection; Luminescence; Viewlux plate reader
Keywords: cell viability, cytotoxicity, MRC5 cell line, luminescence, NTPHTS, NTPHTS_NCGC, NIEHS, EPA, DSSTox, MLSMR, MLSCN, NIH Roadmap, qHTS, NCGC
Potency is read from the fitted curve at half-maximal effect.

| Structure (SMILES) | Potency [µM] |
| --- | --- |
| Nn1cnnc1 | > 92 |
| ClCC(Cl)CCl | > 92 |
| Cc1ccc(N)cc1N | > 92 |
| CCCCC(=O)Cl | > 92 |
| c1ccc(Nc2ccc(Nc3ccccc3)cc2)cc1 | > 92 |
| O=C(O)CCl | > 92 |
| CCCC[N+](=O)[O-] | > 92 |
| O=[N+]([O-])c1ccccc1O | > 92 |
| Cl/C=C\Cl | > 92 |
| N#CC(Br)Br | > 92 |
| CCCCCC[N+](=O)[O-] | > 92 |
| CC(C#N)CCC#N (stereo not given) | > 92 |
| Nc1cc(Cl)cc(C(=O)O)c1Cl | > 92 |
| O=Cc1ccc(Cl)cc1Cl | > 92 |
| COC(=O)c1ccccc1N | > 92 |
| ClC(Cl)(Cl)C(Cl)(Cl)Cl | > 92 |
| Nc1ncc([N+](=O)[O-])s1 | > 92 |
| Cc1cccc(C)c1N | > 92 |
| CC(=O)[O-].CC(=O)[O-].CC(=O)[O-].[Cr+3] | > 92 |
| O=C(O)c1cccc(Cl)c1 | > 92 |

| Structure (SMILES) | Potency [µM] |
| --- | --- |
| CCCCOC(C)=O | > 92 |
| ClC=CCl | > 92 |
| CCOC(=O)C1OC1(C)c1ccccc1 (stereo not given) | > 92 |
| C=CCO | > 92 |
| O=[N+]([O-])c1cccc(O)c1 | > 92 |
| Brc1ccc(Oc2ccc(Br)cc2Br)c(Br)c1 | > 92 |
| CC(C)C#N | > 92 |
| CN(C)c1ccc(N(C)C)cc1 | > 92 |
| ClCCCCl | > 92 |
| CCCCNC(=O)n1c(NC(=O)OC)nc2ccccc21 | > 92 |
| Cl/C=C/Cl | > 92 |
| O=[N+]([O-])c1c(Cl)c(Cl)c(Cl)c(Cl)c1Cl | > 92 |
| CCN(N=O)C(N)=O | > 92 |
| c1ccc(N=NNc2ccccc2)cc1 | > 92 |
| c1ccc2c(c1)CCNC2 | > 92 |
| N#C/C=C/C#N | > 92 |
| ClCC(Br)CBr (stereo not given) | > 92 |
| Nc1cccc2ccccc12 | > 92 |
| [O-][Cl+2]([O-])O | > 92 |
| N#CCBr | > 92 |
